The nature of the test: Peg3 promoter luciferase inhibitors, potency, dose response, cell-based, HeLa, CREF/GAPDH counter-screen panel (AID 624167). Particulars: CREF/GAPDH counter-screens; run 2, dose range 1, at 100 µM (top of the series).
Regarding `O=C(CCl)N1c2ccccc2Sc2ccc3ccccc3c21`, the inhibition stood at 100%.

Take `CS(=O)(=O)Nc1cccc(NC(=O)C2Cc3c(-c4ccccc4)ccnc3O2)c1` (configuration not stated): the inhibition stood at 54.2%. Turning to `C(=N\Nc1ccc2ccccc2n1)/c1ccc2c(c1)OCCO2`, the inhibition amounted to 92%. As to `CS(=O)(=O)Nc1cccc(NC(=O)C2Cc3c(-c4cccc(F)c4)ccnc3O2)c1` (configuration not stated), the inhibition worked out at 73.6%. For the molecule `CCCCCCN1C=C/C(=C\C=C(C#N)C#N)c2ccccc21`, the inhibition stood at 22.9%. The value for `O=C(/C=C/c1ccc(Cl)c([N+](=O)[O-])c1)c1ccc(O)cc1` was 99.5%. The value for `C=CCn1c(C)cc(C(=O)COc2ccc(C)nc2[N+](=O)[O-])c1C` was 51.8%. The value for `COC1CC(C)C(OC)c2cc(O)cc(c2O)NC(=O)C(C)=CC=CC(C)C(OC(N)=O)C(C)=CC(C)C1OC` (configuration not stated) was 84.8%.

In the case of `Oc1[nH]c2ccc(Br)cc2c1N=NC(=S)N1CCOCC1`, the inhibition was determined as 63.5%. To `CCCC(=O)NC(c1ccc(C)cc1)c1ccc2cccnc2c1O` (configuration not stated) belongs 57.9%; to `O=C(N/N=C/c1ccc(Cl)c([N+](=O)[O-])c1)c1cc(-c2ccc3c4c(cccc24)CC3)n[nH]1`, 98.4%; to `CS(=O)(=O)c1ccc(-c2sc3ccccc3c2C#CCCO)cc1`, 81.8%. The value for `CN=c1sc2c(n1C)C(=O)c1ccccc1C2=O` was 87.2%; that for `CN(C(=O)COC(=O)/C=C/c1cccc([N+](=O)[O-])c1)C1CCS(=O)(=O)C1` (configuration not stated) was -31.8%; that for `O=C(Nc1ccc(Cc2ccncc2)cc1)c1ccc([N+](=O)[O-])o1` was 95.3%. With `COc1ccc(NC(=O)c2cc(-c3ccccn3)nc3ccccc23)cc1S(=O)(=O)N(C)C`, the inhibition was determined as 60.4%. To `O=C(Nc1ccccc1)c1nc[nH]c1C(=O)NCCCCCCNC(=O)c1[nH]cnc1C(=O)Nc1ccccc1` belongs 83%.
